From PubChem BioAssay (NCATS)
Several values for one entry are separate records, joined by “and”; a condition that tells them apart may be missing. Identical values can stand only once. Results filed as inconclusive are left out. A structure can be active in one record and inactive in another. Activity calls are given as the source filed them. Calls follow the shape of the dose curve; as a rule, active = well fitted curve in the direction sought with a large enough effect; inconclusive = small, poorly fitted or top-dose-only effect, or another doubt; inactive = no such curve, though single readings can be large; an effect the other way counts as inactive or inconclusive. *1 amine or outer side, *2 acyl side, *3 side chain or, on linkers, in order; H or OH if unused. Where a SMILES comes first, the peptide text is derived from it. Bridges are numbered along the chain shown (N, C = ends). [ ]: non-standard residue; d: D form. The star is where a group is joined. ξ: configuration not given here. ξhTyr(3S-OH,4S-OH,3'-OSO3H) = NC(C(=O)O)[C@H](O)[C@@H](O)c1ccc(O)c(OS(=O)(=O)O)c1; Orn(4R-OH,5R-OH) = O=C([C@H](C[C@@H](O)[C@@H](O)N[*:3])N[*:1])[*:2]; X2 = CCCCCOc1ccc(-c2cc(-c3ccc(C(=O)*)cc3)no2)cc1; X3 = C[C@H]1CN([*:1])C(C(=O)[*:2])[C@H]1O; ξGln(3R-OH) = NC(=O)C[C@@H](O)C(N)C(=O)O; ξPro(4R-OH) = O=C(O)C1C[C@@H](O)CN1; ξThr(3R) = C[C@@H](O)C(N)C(=O)O

Tests used:
[1] = target: Phospholipid hydroperoxide glutathione peroxidase GPX4 (Homo sapiens) (UniProt P36969); test: Primary qHTS Assay for Inhibitors of Recombinant Selenoprotein Glutathione Peroxidase 4 (GPX4) (AID 1845192); also: nearly all actives have a fitted effect of over 65% in size; also: potency is read from the fitted curve at half-maximal effect; as to activity change, negative = inhibition: series mostly up to about 50 µM; % is scaled to controls: 0 for no effect and ±100 for the full control effect
Chain of Phospholipid hydroperoxide glutathione peroxidase GPX4 (Homo sapiens) (P36969 whole entry, looked up): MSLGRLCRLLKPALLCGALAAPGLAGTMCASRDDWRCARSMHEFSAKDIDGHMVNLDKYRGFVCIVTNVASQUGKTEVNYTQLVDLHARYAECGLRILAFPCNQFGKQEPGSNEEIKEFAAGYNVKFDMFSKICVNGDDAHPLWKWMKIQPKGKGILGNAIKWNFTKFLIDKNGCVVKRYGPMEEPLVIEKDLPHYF
Method in brief: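 GR-coupled assay: recombinant GPX4 preincubated 30 min with compound at room temperature; final 200 nM GPX4, 1 mM GSH, 0.5 mM cumene hydroperoxide, 0.5 mM NADPH, 100 nM GR, 0.01% BSA, pH 7.5 Tris. NADPH fluorescence (340/450 nm) read at 0 and 15 min.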

[2] = target: Luciferin 4-monooxygenase (Photinus pyralis) (UniProt P08659); test: Primary firefly luciferase (FLuc) qHTS assay for identification of artifact compounds. (AID 1845220); also: nearly all actives have a fitted effect of over 60% in size;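 as to activity change, negative = inhibition: series mostly up to about 54 µM; plate controls were DMSO vehicle for no effect and no enzyme for full effect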
Method in brief: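 Enzymatic FLuc inhibition assay: compounds pre-exposed to luciferin/ATP (10 uM each) for 15 min, then purified P. pyralis enzyme at 10 nM added. Read-out: luminescence at 5 min.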

[3] = Primary fluorescence-based thiol-reactive (MSTI) qHTS assay for identification of artifact compounds. (AID 1845221); also: nearly all actives have a fitted effect of over 65% in size; also: potency is read from the fitted curve at half-maximal effect;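 as to activity change, negative = thiol reactive: series mostly up to about 54 µM; thiol-reactive compounds lower the probe fluorescence signal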
Method in brief: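 Thiol-reactive compounds detected by quenching of 4 uM MSTI fluorescence (525/598 nm) after 1 h room-temperature dark incubation in PBS pH 7.4, 2% DMSO. qHTS titration; percent inhibition Hill-fitted against Acetyl-MSTI/MSTI controls.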

[4] = system: Nanoluciferase (engineered Oplophorus gracilirostris luciferase); test: Primary Nanoluciferase (NLuc) qHTS assay for identification of artifact compounds. (AID 1845222);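 also: NLuc secreted into diluted conditioned medium of S16 cells; series mostly up to about 54 µM; 0% = DMSO and -100% = no enzyme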
Method in brief: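 S16 cell supernatant NLuc, 1:55; cpds qHTS; 15 min RT dark; Nano-Glo substrate 1:100, 5 min; luminescence; Hill fit of % inhibition.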

[5] = Primary redox qHTS assay for identification of artifact compounds. (AID 1845223);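 also: 0% = DMSO and 100% = reference compound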
Method in brief: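 Amplex Red (25 uM) and HRP (250 mU/mL) in HBSS, with compounds for 15 min, then 250 uM DTT for 30 min, room temperature, dark. Fluorescence 525/598 nm read; normalized to DMSO and 10 uM DA3003; Hill fit.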

COc1cc(C)c(C(=O)OC2C(C)OC(OC3CCC(C)C4C3C=C(C)C3/C(C)=C\CC/C(C)=C/C5(C)C=C(C(=O)O)C(C)CC56OC(=O)/C(=C(\O)C34C)C6=O)C(O)C2O)c(OC)c1 (centres undefined)
inactive: Potency [1] | activity change, negative = inhibition [2] 1.3% [at 11.6 µM] | activity change, negative = thiol reactive [3] 142% [at 11.5 µM] | activity, negative = inhibition [4] 4.78% [at 11.6 µM]

C=C1CC2C3(C)C(O)CC(=O)C(C)(C)C3C(O)C(OC(C)=O)C2(C)C2C(=O)OC(C)(C(=O)OC)C(=O)C12C (centres undefined)
inactive: Potency [1] | Potency [2] | Potency [3] | Potency [4] | Potency [5]

CCC[C@H](N[C@@H](C)C(=O)N1[C@H](C(=O)O)C[C@@H]2CCCC[C@@H]21)C(=O)O
inactive: Potency [1] | Potency [2] | Potency [3] | Potency [4] | Potency [5]

C=C1C(O)C(OC(=O)c2ccccc2)C2C(C)(C(=O)O)CCCC2(C)C1CC/C(C)=C\CO (centres undefined)
inactive: Potency [1] | Potency [2] | Potency [3] | Potency [4] | Potency [5]

CCCCCOC(=O)Nc1nc(=O)n(C2O[C@H](C)[C@@H](O)[C@H]2O)cc1F (some centres undefined)
inactive: Potency [1] | Potency [2] | Potency [3] | Potency [4] | Potency [5]

CC(=O)OCC1OC(O[C@H]2CC[C@@]3(C)C(CC[C@]4(C)C3CC=C3[C@@H]5CC(C)(C)CC[C@]5(C(=O)O)CC[C@]34C)[C@]2(C)CO)C(O)C(O)C1OC1OC(C)C(O)C(OC2OCC(O)C(O)C2O)C1O (some centres undefined)
inactive: Potency [1] | outcome [2] inactive [at 11.6 µM] | activity change, negative = thiol reactive [3] 307% [at 11.5 µM] | activity, negative = inhibition [4] 3.41% [at 11.6 µM] | redox activity (% of DA3003) [5] -4.45% [at 11.5 µM]

CC1(O)CCC2C(C3C1CCC3(C)O)C2(C)C (centres undefined)
inactive: Potency [1] | Potency [2] | Potency [3] | Potency [4]

C/C=C1/[C@H](O[C@@H]2O[C@H](CO)[C@@H](O)[C@H](O)[C@H]2O)OC=C(C(=O)OC)[C@H]1CC(=O)OCCc1ccc(O)c(O)c1
inactive: Potency [1] | Potency [2] | Potency [4]
active: Potency [3] 2.07 µM

C=C1C(=O)OC[C@H]2C(C(=O)O)=CC3CC(C)(C)C[C@@]132 (some centres undefined)
inactive: Potency [1] | Potency [2] | Potency [4]
active: Potency [3] 21.2 µM

CC1(C)CC=C(c2cnc3ccccc3c2)c2cc(C(=O)Nc3ccc(C(=O)O)cc3)ccc21
inactive: Potency [1] | Potency [2] | Potency [3] | Potency [4] | Potency [5]

COc1cc(Nc2ccc([N+](=O)[O-])cc2C(=O)O)cc2ccccc12
inactive: Potency [1] | Potency [2]
active: Potency [3] 0.67 µM

CC(C)=CCC[C@](C)(O[C@@H]1O[C@H](CO[C@@H]2OC[C@H](O)[C@H](O)[C@H]2O)[C@@H](O)[C@H](O)[C@H]1O)[C@H]1CC[C@]2(C)[C@@H]1[C@H](O)C[C@@H]1[C@@]3(C)CC[C@H](O[C@@H]4O[C@H](CO)[C@@H](O)[C@H](O)[C@H]4O[C@@H]4O[C@H](CO)[C@@H](O)[C@H](O)[C@H]4O)C(C)(C)[C@@H]3CC[C@]12C
inactive: Potency [1] | Potency [2] | Potency [3] | Potency [4] | Potency [5]

CCOC(=O)C(CCc1ccccc1)NC(C)C(=O)N1Cc2ccccc2CC1C(=O)O (centres undefined)
inactive: Potency [1] | Potency [2] | Potency [3] | Potency [4]

CN[C@H](CNC(=O)N1CCC[C@@H]([C@@H](OCCNC(=O)OC)c2cccc(Cl)c2)C1)C[C@H]1CCCOC1
inactive: Potency [1] | Potency [2] | Potency [3] | Potency [4] | Potency [5]

O=C(NC1Cc2ccccc2N(C[C@@H](O)CO)C1=O)c1cc2cc(Cl)sc2[nH]1 (some centres undefined)
inactive: Potency [1] | Potency [2] | Potency [3] | Potency [4] | Potency [5]

O=C(O[C@@H]1O[C@H](CO)[C@@H](O)[C@H](O)[C@H]1O)c1ccccc1
inactive: Potency [1] | Potency [2] | Potency [4] | Potency [5]
active: Potency [3] 23.8 µM

CC(C)C1CCC(C(=O)N[C@@H](Cc2ccccc2)C(=O)O)CC1 (some centres undefined)
inactive: Potency [1] | Potency [2] | Potency [3] | Potency [4] | Potency [5]

CC1(CO)CC(O)C2(C)CCC3(C)C(=CCC4C5(C=O)CCC(OC6OC(C(=O)O)C(O)C(O)C6OC6OC(C(=O)O)C(O)C(O)C6O)C(C)(C)C5CCC43C)C2C1 (centres undefined)
inactive: Potency [1] | activity change, negative = inhibition [2] -10.9% [at 11.6 µM] | activity, negative = inhibition [4] -13.8% [at 11.6 µM]

Cc1ccc2[nH]c(=O)c(C3=NN(C(=O)CCC(=O)O)C(c4ccc(Br)cc4)C3)c(-c3ccccc3)c2c1 (centres undefined)
inactive: Potency [1] | Potency [2] | Potency [3] | Potency [4] | Potency [5]

CCOC(=O)C(CCc1ccccc1)NC1CCCN2CCCC(C(=O)O)N2C1=O (centres undefined)
inactive: Potency [1] | Potency [3] | Potency [4]

CC1C2=CC(=O)OC2(O)CC2C1C(OC(=O)c1ccccc1)C(OC(=O)c1ccccc1)C1(O)C2(C)CCC(O)C1(C)C(=O)O (centres undefined)
inactive: Potency [1] | Potency [2] | Potency [3] | Potency [4] | Potency [5]

COC1OC(O)C2(CCC3(O2)C(C)CC2OC(=O)C4(C)CCCC3(C)C24)C1O (centres undefined)
inactive: Potency [1] | Potency [2] | Potency [4] | Potency [5]

C[C@@H]1CC[C@]2(C(=O)O[C@@H]3O[C@H](CO[C@@H]4O[C@H](CO)[C@@H](O[C@@H]5O[C@@H](C)[C@H](O)[C@@H](O)[C@H]5O)[C@H](O)[C@H]4O)[C@@H](O)[C@H](O)[C@H]3O)CC[C@]3(C)C(=CCC4[C@@]5(C)C[C@@H](O)[C@H](O)[C@@](C)(CO)C5CC[C@]43C)C2[C@H]1C (some centres undefined)
inactive: Potency [1] | activity change, negative = inhibition [2] 3.24% [at 11.6 µM] | activity change, negative = thiol reactive [3] 329% [at 11.5 µM] | activity, negative = inhibition [4] 0% [at 11.6 µM] | redox activity (% of DA3003) [5] 3.39% [at 11.5 µM]

CC1=C2C(=O)C=C(CO[C@@H]3O[C@H](CO)[C@@H](O)[C@H](O)[C@H]3O)[C@@H]2[C@H]2OC(=O)[C@H](C)[C@@H]2[C@@H](O)C1
inactive: Potency [1] | Potency [3] | Potency [4] | Potency [5]

CCCCCOc1ccc(-c2cc(-c3ccc(C(=O)N[C@H]4C[C@@H](O)[C@@H](O)NC(=O)C5[C@@H](O)[C@@H](C)CN5C(=O)C([C@H](O)CC(N)=O)NC(=O)C([C@H](O)[C@@H](O)c5ccc(O)c(OS(=O)(=O)O)c5)NC(=O)C5C[C@@H](O)CN5C(=O)C([C@@H](C)O)NC4=O)cc3)no2)cc1 (stereo partly drawn) (X2-[Orn(4R-OH,5R-OH)][ξThr(3R)][ξPro(4R-OH)][ξhTyr(3S-OH,4S-OH,3'-OSO3H)][ξGln(3R-OH)][X3]; lactam 1-C)
inactive and 2 µM (active): Potency [1]
inactive: Potency [2] | Potency [4]

CC1OC(OC2CCC3(C)C(CCC4(C)C3C=CC35OCC6(CCC(C)(C)CC63)CCC45C)C2(C)CO)C(OC2OC(CO)C(O)C(O)C2O)C(O)C1OC1OC(CO)C(O)C(O)C1O (centres undefined)
inactive: Potency [1] | activity change, negative = inhibition [2] 1.11% [at 11.6 µM] | activity change, negative = thiol reactive [3] 34% [at 11.5 µM] | activity, negative = inhibition [4] 3.75% [at 11.6 µM] | redox activity (% of DA3003) [5] 12.4% [at 11.5 µM]

O=C(O)c1ccnc2cc(-c3nc4ccccc4n3CCN3CCCCC3)sc12
inactive: Potency [2] | Potency [3] | Potency [4] | Potency [5]
